The results in this text go back to PubChem BioAssay AID1508602 (The Scripps Research Institute Molecular Screening Center, 2020).

Hit rate of the full screen: of about 650,000 compounds, about 6,800 (1%) were called active. The full list was thinned out, with actives kept by preference. Values without a mark were called inactive. Rule as the data show it: active = activation above about 4.9%; inactive = the rest.

In the test the target is G-protein coupled receptor 151 (Homo sapiens) (UniProt Q8TDV0). The experiment in a line: activates the human receptor GPR151, primary screen, cell-based, PathHunter beta-arrestin, luminescence (AID 1508602).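 Also: 0% = median of compound wells and 100% = cells with positive control.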 The note with it: PathHunter beta-arrestin GPR151 cells, at 11.2 µM, active compounds read high.
Chain of G-protein coupled receptor 151 (Homo sapiens) (Q8TDV0 whole entry, looked up): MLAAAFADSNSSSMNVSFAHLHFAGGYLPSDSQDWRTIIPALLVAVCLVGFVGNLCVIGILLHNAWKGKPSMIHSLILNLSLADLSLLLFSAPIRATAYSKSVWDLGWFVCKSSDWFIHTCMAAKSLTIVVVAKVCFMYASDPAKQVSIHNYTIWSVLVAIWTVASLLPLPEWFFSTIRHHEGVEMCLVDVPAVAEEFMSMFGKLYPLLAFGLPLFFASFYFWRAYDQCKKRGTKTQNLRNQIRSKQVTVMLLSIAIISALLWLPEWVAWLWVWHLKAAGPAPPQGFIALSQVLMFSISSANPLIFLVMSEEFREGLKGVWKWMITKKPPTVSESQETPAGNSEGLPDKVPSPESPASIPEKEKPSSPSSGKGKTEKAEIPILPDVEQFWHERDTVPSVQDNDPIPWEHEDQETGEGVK
On to `CCCOc1ccc(C2CC(=O)NC3=C2C(=O)CC(C)(C)C3)cc1` (stereo not drawn), for which the activation was 0.129%.

With `COc1ccc(CCNc2nc(-c3ccccc3)nc3c2ncn3C2CCCCC2)cc1`, the activation was 0.405%.

Consider `COc1ccc(NS(=O)(=O)c2ccc(Cl)cc2)cc1`, for which the activation is 2.48%.

Consider `CSc1ccc(/C=N/NC(N)=S)cc1`, for which the activation was 0.328%.

Take `O=C(Cn1nnc2ccccc21)N/N=C/c1c(O)ccc2ccccc12`: the activation was 5.7% (active).

Turning to `Cc1cccc(C)c1OCC(=O)OCCNC(=O)c1cccnc1`, the activation was 2.35%.

As for `COc1cc(C2C(C#N)=C(N)Oc3c2c(C)nn3-c2ccccc2)ccc1OCC#N` (stereo not drawn), the activation is 0.152%.

Regarding `O=C(NC1CC1)c1ccc(-c2nc(NCCN3CCOCC3)c3[nH]cnc3n2)cc1`, the activation is 2.27%.

On to `COc1ccc(-c2nnc(SCCC#N)o2)cc1`, for which the activation was 10.1% (active).

As for `Cc1ccc(-c2nc3ccc(C(=O)NCCC4=CCCCC4)cc3nc2-c2ccc(C)cc2)cc1`, the activation was 4.13%.

With `CCOc1ccc(C(=O)Nc2nnc(CC)s2)cc1[N+](=O)[O-]`, the activation is 7.7% (active).

Consider `CCCOC(=O)C1=C(C)NC(=O)NC1c1ccc(Br)cc1` (stereo not drawn), for which the activation was 9.45% (active).

On to `CC1=NN(c2cccc(Cl)c2)C(=O)/C1=C\c1ccc(F)cc1`, for which the activation was -0.302%.

Take `COc1cc(NC(=O)c2sc3ncnc(N4CCCCC4)c3c2C)cc(OC)c1OC`: the activation is 5.99% (active).

For `O=C(C1CCCN1S(=O)(=O)c1ccc(Cl)cc1)N1CCCc2ccccc21` (stereo not drawn), the activation was -1.26%.

Regarding `CCCCCn1c(=S)[nH]c2cc(C(=O)NCc3ccc4c(c3)OCO4)ccc2c1=O`, the activation is -1.93%.

As to `Cn1c(=NC(=O)CN2C(=O)CCC2=O)sc2cc([N+](=O)[O-])ccc21`, the activation is 1.44%.

As to `COc1ccc(NC(=S)N2CCN(S(=O)(=O)c3ccc(F)cc3)CC2)c(OC)c1`, the activation is 8.74% (active).

`COC(=O)c1c(-c2ccccc2)csc1NC(=O)c1ccc(OC)c([N+](=O)[O-])c1`: the activation is 6.64% (active).

As for `O=C(CSc1nnnn1-c1ccc2c(c1)OCCO2)NNC(=O)c1ccco1`, the activation is 2.23%.

Take `O=C(CN1C(=O)COc2ccc(Cl)cc21)Nc1ccccc1F`: the activation is 0.859%.

Consider `O=C(O)CN1C(=O)CC(N2C(=O)/C(=C/c3ccc(F)cc3)SC2=S)C1=O` (stereo not drawn), for which the activation is -1.59%.

As for `Cc1nn(C)c(C)c1-c1nc2c(NCCO)ncnc2n1C(C)C`, the activation is -0.731%.

As for `Cc1c(C)c2ccc(O)c(I)c2oc1=O`, the activation is 0.449%.

`CCCC(=O)Nc1ccc(S(=O)(=O)N(Cc2ccsc2)C2CC2)cc1`: the activation is 0.722%.

With `O=C(Nc1ccc2[nH]ncc2c1)N1CCCNCC1`, the activation is 5.34% (active).

For the molecule `O=C(O)c1cc(N=Cc2cccnc2)ccc1O`, the activation is 0.982%.

As for `COc1ccc(CCNC(=S)Nc2c(C)n(C)n(-c3ccccc3)c2=O)cc1OC`, the activation is 0.54%.

`Cc1ccc2c(c1)N(CC(=O)N(Cc1ccccc1)Cc1ccc3c(c1)OCO3)C(=O)CO2`: the activation is 1.35%.

Take `CCc1ccc(S(=O)(=O)NCc2csc(-c3ccccc3)n2)cc1`: the activation is -1.08%.

As for `CCOCCc1nnc(NC(=O)CC(C)(C)C)s1`, the activation was -0.508%.

For `Cc1ccccc1CC1(CO)CCCN(C(=O)CN(C)Cc2ccncc2)C1` (stereo not drawn), the activation was 0.125%.

With `CC1=C(C(=O)OCC2CCCO2)C(c2ccccc2F)C2=C(CCCC2=O)N1` (stereo not drawn), the activation was 0.289%.

Turning to `Cc1csc(Nc2ncnc(N)c2[N+](=O)[O-])n1`, the activation was -0.642%.

Consider `Cc1cccc(C(=O)Nc2ccc(C(=O)Nc3ccc(C(=O)Nc4ccccc4C)cc3)cc2)c1`, for which the activation was 2.61%.

For `CC1CCCC(NC(=O)CSc2cc(=O)n(C)c3ccc(Cl)cc23)C1C` (stereo not drawn), the activation was 1.18%.

For the molecule `CC(C)Oc1ccc(C(=O)Nc2sc3c(c2C(N)=O)CCCC3)cc1`, the activation is -0.378%.

With `COc1ccc(-c2nc(N)c3[nH]cnc3n2)cc1`, the activation was -0.0768%.

Take `NC1=NC(=O)/C(=C/c2ccccc2C(F)(F)F)S1`: the activation was -0.392%.

On to `CC(NC(=O)Nc1ccc(Br)cc1Br)(C(F)(F)F)C(F)(F)F`, for which the activation is -0.154%.

Consider `CCC(C)C(=O)N1CCc2c(C(=O)NCc3ccsc3)c(OC)cc(=O)n2CC1` (stereo not drawn), for which the activation was 0.148%.

On to `Cc1cccc(NC(=O)CN2C(=O)S/C(=C\c3ccc(Br)s3)C2=O)c1`, for which the activation was 1.12%.

In the case of `CCOCCCNC(=O)/C(C#N)=C/c1c(Oc2ccc(CC)cc2)nc2ccccn2c1=O`, the activation is -7.56%.

Turning to `Cn1c(=O)cc(OCC(=O)NCCN2CCOCC2)c2ccccc21`, the activation is -0.103%.

With `CC(C(=O)NC1CCCC1)n1c2ccccc2c2cn[nH]c(=O)c21` (stereo not drawn), the activation is 0.687%.

Turning to `COC(=O)CCC(=O)Nc1ccc(S(=O)(=O)N2CCOCC2)cc1`, the activation is -0.0636%.

For the molecule `CCOC(=O)N1CCC(N2CCC(CO)(CCOc3ccccc3)CC2)CC1`, the activation was 0.442%.

As for `COc1ccc(Nc2nc(-c3ccc(F)cc3)cs2)c(OC)c1`, the activation is 13.1% (active).

As for `Cc1ccc2nc3c(cc(C(=O)NC4CCCCC4)c(=N)n3C(C)C)c(=O)n2c1`, the activation was 0.735%.

On to `O=C(Nc1ccc(Br)cc1Cl)N1CCN(c2ncccn2)CC1`, for which the activation is -0.59%.

`CSc1ccc2nc(NC(=O)c3ccccc3Cl)sc2c1`: the activation was -0.347%.

As for `c1ccc2c(c1)CCC2Nc1nncc(-c2ccc3c(c2)OCO3)n1` (stereo not drawn), the activation was 0.54%.

`OCCNc1ncnc2nc(-c3ccccc3)[nH]c12`: the activation is 0.187%.

As for `CCOC(=O)CSc1nc2sc(C(=O)OCC)c(C)c2c(=O)n1Cc1ccccc1`, the activation is 2.6%.

On to `CCCCN(C)Cc1cc(Br)ccc1OC`, for which the activation was 0.319%.

On to `CCOc1ccc(NC(=O)Nc2ccc(N(C)C(C)=O)cc2)cc1`, for which the activation was 6.4% (active).

As to `COc1cccc(/C=C/C(=O)c2cc3ccccc3oc2=O)c1`, the activation was -0.0229%.

As to `CC1CN(c2ncnc3c2c(-c2ccccc2)cn3-c2cccc(C(F)(F)F)c2)CC(C)O1` (stereo not drawn), the activation is -1.46%.

For the molecule `O=C(Cn1nnc2ccccc21)N/N=C/c1cccnc1`, the activation is 0.99%.

In the case of `CCOC(=O)C1(Cc2cccc(OC)c2)CCCN(C(=O)COc2ccccc2OC)C1` (stereo not drawn), the activation is 2.47%.

Take `NC(=O)c1c(NC(=O)CN(C(=O)c2ccco2)C2CCCC2)sc2c1CCCC2`: the activation is 3.42%.

As to `Cc1ccccc1-c1nc(SCC(=O)NCCc2ccccc2)c2c(=O)n(C)c(=O)n(C)c2n1`, the activation was -0.395%.

With `Nc1nc(NC(=O)/C=C/c2ccc(Cl)cc2)nn1-c1ccccc1`, the activation was 0.321%.

On to `O=C(Nc1ccccc1)/C(=C\c1ccco1)NC(=O)c1cccc(Cl)c1`, for which the activation is 0.512%.

As for `CC12CCC(C(=O)Nc3c(Cl)cccc3Cl)(CC1=O)C2(C)C` (stereo not drawn), the activation is -0.214%.

Turning to `COc1cccc(-c2ccccc2NC(=O)C2CCN(C3CCOCC3)CC2)c1`, the activation is 0.21%.

On to `CCc1ccc(NS(=O)(=O)c2ccc(Cl)cc2)cc1`, for which the activation is 5.43% (active).

For the molecule `O=C(Nc1cc(Oc2cccnc2)cc([N+](=O)[O-])c1)c1cc2nc(-c3ccc(F)cc3)cc(C(F)(F)F)n2n1`, the activation was 0.0201%.

For the molecule `CCOc1ccccc1CNn1c(-c2ccc(OC)cc2)nc2ccccc2c1=O`, the activation was -1.68%.

For `O=C(NCCN1CCOCC1)c1cncc(-c2ccccc2)c1`, the activation is -0.0692%.

In the case of `COc1ccc(Cl)cc1/C=N/NC(=O)CNc1ccc(C)cc1`, the activation is 0.958%.

With `CCN(CC)C(=O)Cn1ncc2c3ccccc3n(Cc3ccccc3)c2c1=O`, the activation was -0.284%.

On to `COc1ccc(-n2ccnc2SCC(=O)Nc2ccc(C)cc2)cc1`, for which the activation is 1.88%.

In the case of `CC(C)(C)CN1CCC(Oc2cccc(C(=O)NCC3CC(=O)N(C4CC4)C3)c2)CC1` (stereo not drawn), the activation is -0.301%.

In the case of `Oc1ccc(Cn2cc[nH]c2=S)cc1`, the activation was 8.86% (active).

`N#Cc1c(-c2ccc(F)cc2)cc(-c2ccccc2)nc1SCCOc1ccccc1`: the activation is -0.0587%.

With `Cc1cccn2c(=O)c3cc(C(=O)NC4CCCCC4)c(=N)n(C4CCCCC4)c3nc12`, the activation was 5.92% (active).

As to `COc1ccc(N2C(=O)C3CCCN3C2c2cccc(OC)c2)cc1` (stereo not drawn), the activation was 6.4% (active).

With `CCOC(=O)c1c(C)oc2c(Br)cc3oc(=O)c(C(=O)CC)cc3c12`, the activation is -0.749%.

On to `c1ccc(-c2nc(-c3cccs3)[nH]c2-c2cccs2)cc1`, for which the activation is 6.25% (active).

Turning to `C=CCSC1=C(C#N)C(c2ccc(Cl)cc2Cl)CC(=O)N1` (stereo not drawn), the activation was 5.51% (active).

Consider `CN(C)C(=O)c1cc(-c2cn[nH]c2)ccc1NC(=O)OCc1ccccc1`, for which the activation was 0.0349%.

For `CCN1C(=O)C(=Cc2ccc(N3CCCC3)cc2C)C(=O)N(CC)C1=S`, the activation was 2.62%.

In the case of `O=C(N/N=C/c1cccc(Cl)c1Cl)c1cccs1`, the activation is 10.6% (active).

On to `CCC(CC)C(=O)N1CCN(Cc2nc3sc(C)c(C)c3c(=O)[nH]2)CC1`, for which the activation is 5.71% (active).

On to `C=CCn1c(=O)c2ccc(C(=O)NCc3ccc4c(c3)OCO4)cc2n(CC(N)=O)c1=O`, for which the activation is 10.5% (active).

With `CCCc1cc(=O)[nH]c(SCC(=O)Nc2ccc(C(N)=O)cc2)n1`, the activation is -0.889%.

In the case of `Cc1ccc(NC(=O)CSc2nnc3sc4ccccc4n23)cc1`, the activation is -0.639%.

With `CSC1=C(C#N)C(c2ccc(Cl)cc2Cl)CC(=O)N1` (stereo not drawn), the activation is -1.96%.

In the case of `CS(=O)(=O)N(CC(=O)Nc1ccc(F)cc1F)c1ccc(F)cc1`, the activation was 7.88% (active).

For `O=C(CCC1=NS(=O)(=O)c2ccccc2N1)N1CCN(c2ccccc2)CC1`, the activation is 0.684%.

Take `O=C(Cc1ccc([N+](=O)[O-])cc1)Nc1cccc(Cl)c1`: the activation is -0.456%.

Turning to `CCOC(=O)c1c(-c2ccc([N+](=O)[O-])cc2)csc1NC(=O)c1ccccc1`, the activation is -1.07%.
